Holding throughout (type): functional
Experiment [1] has as its target Solute carrier family 2, facilitated glucose transporter member 1 (Homo sapiens) (UniProt P11166). As to the kind of experiment: ST_JUDE_LEISH: Cytotoxicity at 2uM final concentration against transgenic Leishmania Mexicana promastigotes LmGLUT1 that are glucose transport deficient and complemented with the human glucose transporter GLUT1. Activity is measured by DNA content using SYBR green in vitro.

For experiment [2], the target named is Hexose transporter 1 (Plasmodium falciparum) (UniProt O97467). As to the kind of experiment: ST_JUDE_LEISH: Cytotoxicity at 2uM final concentration against transgenic Leishmania Mexicana promastigotes LmPfHT that are glucose transport deficient and complemented with the Plasmodium falciparum hexose transporter. Activity is measured by DNA content using SYBR green in vitro.

Experiment [3] deals with Glucose transporter (Leishmania mexicana) (UniProt O61059). As to the kind of experiment: ST_JUDE_LEISH: Cytotoxicity at 2uM final concentration against transgenic Leishmania Mexicana promastigotes LmGT2 that are glucose transport deficient and complemented with the L. Mexicana glucose transporter 2. Activity is measured by DNA content using SYBR green in vitro.

Chain of Solute carrier family 2, facilitated glucose transporter member 1 (Homo sapiens) (P11166 whole entry): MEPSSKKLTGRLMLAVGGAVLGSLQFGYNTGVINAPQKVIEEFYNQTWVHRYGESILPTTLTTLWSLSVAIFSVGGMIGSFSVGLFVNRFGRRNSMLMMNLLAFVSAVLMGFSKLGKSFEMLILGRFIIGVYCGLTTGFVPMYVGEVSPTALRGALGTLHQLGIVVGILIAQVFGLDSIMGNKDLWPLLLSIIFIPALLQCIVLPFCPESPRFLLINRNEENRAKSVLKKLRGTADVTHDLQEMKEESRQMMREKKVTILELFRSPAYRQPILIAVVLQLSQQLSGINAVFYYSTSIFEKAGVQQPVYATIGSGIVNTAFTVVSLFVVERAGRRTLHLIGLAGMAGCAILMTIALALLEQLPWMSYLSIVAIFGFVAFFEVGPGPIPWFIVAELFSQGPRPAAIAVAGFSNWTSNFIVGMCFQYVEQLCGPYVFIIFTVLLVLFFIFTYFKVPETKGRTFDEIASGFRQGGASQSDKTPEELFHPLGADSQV

As a reminder, the inhibition is the drop in the measured response relative to a control, in per cent. Regarding `Cc1cc(=O)[nH]c(-n2nc(C)cc2NC(=O)CC(c2ccccc2)c2ccccc2)n1`, the inhibition in experiment [1] was 14.8%; in experiment [2], 23.1%; in experiment [3] it was -1.63%.

For the molecule `COc1cc(NC(=O)c2cccs2)c(OC)cc1NC(=O)Nc1cccc(Cl)c1`, the inhibition is 3.28% in experiment [1], 3.25% in experiment [2] and 2.28% in experiment [3].

As for `COc1cncc(/C=C/c2cncc(C(=O)NCCc3ccc(Cl)cc3Cl)c2)c1`, the inhibition in experiment [1] turned out to be 4.53%; in experiment [2], 5.13%; in experiment [3], 3.94%.

`COc1ccc(NC(=O)c2ccc(-c3cccc(OCc4ccccc4)c3)cc2)cc1N1CCN(C)CC1`: the figures for the inhibition in experiment [1], in experiment [2] and in experiment [3] were 1.72%, 0.6% and -0.95%, respectively.

Regarding `CN(C)CCNC(=O)NC1CN(c2ncnc3cc(-c4ccccc4)sc23)C1`, the inhibition in experiment [1] was 5.45%; in experiment [2], 4.29%; in experiment [3], 4.03%.

As to `COc1ccc(-c2ccc(NC(=O)c3cccs3)cc2)cc1CN1CCCN(C)CC1`, the inhibition in experiment [1] was 3.24%; in experiment [2] it was 3.15%; in experiment [3] it was -1.12%.

In the case of `Cc1c(NC(=O)COc2ccc(Cl)cc2C(=O)c2cc(F)cc(C(F)(F)F)c2)ccc2ncsc12`, the inhibition came out at 9.85% in experiment [1], 9.17% in experiment [2] and 7.93% in experiment [3].

Consider `c1ccc2[nH]c(-c3ccc(-c4ccc(CN5CCN(c6ccncc6)CC5)cc4)s3)nc2c1`, for which the figures for the inhibition in experiment [1], in experiment [2] and in experiment [3] were 6.21%, 6.05% and 1.74%, respectively.

As for `COCCN1CCC(C(=O)NCC(C)(C)c2nc(-c3ccc(Br)c(O)c3)c(-c3ccncc3)[nH]2)CC1`, the inhibition worked out at 7.2% in experiment [1], 8.02% in experiment [2] and 7.22% in experiment [3].

On to `O=C(Nc1ccc(-c2cccc(-c3nc4ccccc4[nH]3)c2)cc1)Nc1ccc2c(c1)OCO2`, for which the results for the inhibition in experiment [1], in experiment [2] and in experiment [3] were 1.87%, 2.62% and 0.58%, respectively.

`Oc1ccc2ccccc2c1C=NNc1nc(=Nc2ccccc2)nc(N2CCOCC2)[nH]1`: the inhibition was 4.21% in experiment [1], 3.72% in experiment [2] and 0.2% in experiment [3].

On to `CC(C)(C)c1ccc(C(=O)Nc2cccc(Nc3c(C(=O)NCc4cccc(C(F)(F)F)c4)cnc4c(O)cccc34)c2)cc1`, for which the results for the inhibition in experiment [1], in experiment [2] and in experiment [3] were 10.1%, 8.9% and 9.37%, respectively.

These data come from ChEMBL document CHEMBL3433997, “St. Jude Leishmania screening dataset” (2016).
